Compound activity: PubChem, National Center for Advancing Translational Sciences (NCATS)
PNC inhibitor – inhibitors of perinucleolar compartment assembly | PC3M PTB-GFP, PNC prevalence imaging, 16 h; hits give low values | 140,000 compounds, 3.1% hits | AID 2417 | activity change (PNC), negative = inhibition, % at 10 µM;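 active = readout at or below -70, meaning at least 70% loss of cells showing the perinucleolar compartment, a nuclear body marking cancer cells; inconclusive = readout between -30 and a set limit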;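 note: plate controls were DMSO wells for no effect and camptothecin positive control wells for full effect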
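PC3M cells stably expressing PTB-GFP, 750–1000 cells/well, treated 16 h at 37 °C with compound (23 nl of library stock), in duplicate. After paraformaldehyde fixation and Hoechst stain, imaged at 20x; PNC prevalence scored by image analysis.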
ALDH1A1 block – blocks purified human ALDH1A1 activity. P00352. Purified ALDH1A1, NADH fluorescence, propionaldehyde substrate. Potency, µM (titrated, usually from 75.3 µM), without a hit: at the highest dose activity, negative = inhibition, most hits filed as inhibitors. 220,000 compounds, 7.3% hits;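 note: potency is the fitted concentration of half-maximal effect; plate controls were no enzyme wells and a reference inhibitor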
HTT ATP protect – Huntington cell model cytoprotection by ATP luminescence | PC12 HTT-Q103 induced, cytoprotection, ATP luminescence, 40 h | Potency, µM (highest dose often 56.4 µM), for inactives: cytoprotection (ATP increase), usual class: activators | 230,000 compounds, 0.14% hits | AID 1471; active = well fitted curve in the direction sought with a large enough effect; inconclusive = small, poorly fitted or top-dose-only effect, or another doubt; inactive = no such curve, though single readings can be large; an effect the other way counts as inactive or inconclusive; note: potency is the fitted concentration of half-maximal effect; % of control where 0% means no effect; nearly all actives have a fitted effect of over 45% in size
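Stable PC12 Q103-GFP cells in serum-supplemented, phenol red-free DMEM; induction by tebufenozide at 100 nM final; compound dose series; cell viability quantified luminescently from ATP.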
HttQ103 aggreg – reduces HttQ103-GFP aggregates in PC12 cells. PC12 HttQ103-GFP aggregates, Acumen cytometry, 40 h. Potency, µM (doses to about 46.1 µM), without a hit: top-dose activity change, negative = inhibition, most hits filed as inhibitors. 220,000 compounds, 1.1% hits; active = well fitted curve in the direction sought with a large enough effect; inconclusive = small, poorly fitted or top-dose-only effect, or another doubt; inactive = no such curve, though single readings can be large; an effect the other way counts as inactive or inconclusive; note: potency is the fitted concentration of half-maximal effect; % is set by controls: 0 for no effect and ±100 for the full control effect; nearly all actives have a fitted effect of over 60% in size
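Huntingtin Q103 exon 1–GFP aggregates in induced PC12 cells (100 nM tebufenozide) were quantified by cytometry from lysates, with compounds dosed in titration.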
RGS12 GoLoco inh – RGS12 GoLoco-Gai1 interaction inhibition | P63096 | Gai1:RGS12 GoLoco peptide FP, rhodamine, 10 min | Potency, µM (doses to about 61.6 µM), inactives show top-dose activity, negative = inhibition, hits mostly inhibitors | 230,000 compounds, 0.44% hits | AID 880; active = well fitted inhibition curve with a large enough effect, not every such curve was filed as active; inactive = no such curve, though single readings can be large or run the other way; note: potency is the fitted concentration of half-maximal effect; % is set by controls: 0 for no effect and ±100 for the full control effect; nearly all actives have a fitted effect of over 30% in size
HPGD inh – inhibitors of human 15-hydroxyprostaglandin dehydrogenase (HPGD) | 150,000 compounds, 4.3% hits | purified HPGD, NADH fluorescence kinetic, PGE2 substrate | P15428 | AID 894 | Potency, µM, for the others: top-dose activity change, negative = inhibition, hits mostly inhibitors; note: potency is the fitted concentration of half-maximal effect; % is set by controls: 0 for no effect and ±100 for the full control effect
Target sequence (P15428 whole entry, looked up): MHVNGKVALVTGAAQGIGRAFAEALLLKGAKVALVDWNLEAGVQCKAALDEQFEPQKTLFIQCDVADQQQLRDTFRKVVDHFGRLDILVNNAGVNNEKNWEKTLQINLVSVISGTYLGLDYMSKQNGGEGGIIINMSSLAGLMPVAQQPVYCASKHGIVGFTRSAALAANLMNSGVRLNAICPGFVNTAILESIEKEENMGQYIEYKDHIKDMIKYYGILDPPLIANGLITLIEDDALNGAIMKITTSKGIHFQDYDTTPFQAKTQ
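NADH formation kinetics: reaction with 30 uM PGE2 and 1 mM NAD+ (final), 20 nM enzyme, Tris-HCl pH 8 with Tween 20, after 15 min compound preincubation at room temperature. Fluorescence change, last versus first of five reads.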
An asterisk follows results filed as active; ? = inconclusive; · = no result shown; [ ] = dose if it differs, or a comment. A selection: hits, their analogues and other compounds. The true share with any hit is near 11%. Unless noted, calls come from the whole dose curve; as a rule, active = well fitted inhibition curve with a large enough effect (not every such curve was filed as active); inconclusive = small, poorly fitted or top-dose-only effect, or another doubt; inactive = no such curve, though single readings can be large or run the other way.

SMILES | PNC inhibitor | ALDH1A1 block | HTT ATP protect | HttQ103 aggreg | RGS12 GoLoco inh | HPGD inh
Cc1ccc(CCNS(=O)(=O)c2ccc(C)cc2)cc1 | ? | ? | -7% | -8% | -2% | -6%
COc1cc(/C=N/NC(=O)c2cccnc2)ccc1OS(=O)(=O)c1cc(C)ccc1C | ? | -6% | 4%[10 µM] | 10% | 11% | -15%
COc1cc(NC2c3ncccc3C(=O)N2Cc2ccco2)cc(OC)c1 (stereo not given) | -22 | 16µM* | -23% | 2% | 25% | -17%
COc1ccc(S(=O)(=O)N2CCN(CCC(=O)Nc3ccccc3F)CC2)cc1 | -8 | 1.1µM* | 14% | ? | -4% | -11%
COc1ccc(-c2nc(C)c(C(C)=O)n2O)cc1[N+](=O)[O-] | · | -2% | -75% | -10% | 5% | ·
O=c1c2ccccc2oc2cc(O)c([C@@H]3COC[C@@H](CO)[C@@H](O)[C@@H](O)[C@H]3O)c(O)c12 | · | · | -7% | · | · | ·
CCCC(=O)c1ccc(N2CCCC2)c(F)c1 | 19 | ? | 0%[10 µM] | 0% | 0% | 22µM*
COc1ccc2[nH]c(=O)c(C(=O)O)cc2c1 | · | ? | -17% | 3% | 5% | ·
NCCOB(c1ccccc1)c1ccccc1 | · | ? | -27% | · | 0% | -25%
Cc1ccc(Cn2c(SCCN3CCCCC3)nc3c2c(=O)[nH]c(=O)n3C)cc1 | ? | ? | -7%[10 µM] | -22% | -9% | 28µM*
O=C(NCc1ccco1)c1nc2c(nnn2Cc2ccccc2Cl)c(=O)[nH]1 | 2 | -1% | 20%[10 µM] | -14% | 5% | 14µM*
O=S(=O)(c1ccc(Cl)cc1)n1ccc2cccnc21 | -100* | 3% | 8%[10 µM] | -18% | 0% | -11%
O=C(N1CCCCC1)N1CCN(c2ccc(Cl)cc2)CC1 | 13 | 7.9µM* | -4%[10 µM] | ? | -8% | ?
COc1ccc(-c2cc([C@H](O)[C@@H]3CCCCN3)c3ccccc3n2)cc1 | · | · | -12%[10 µM] | · | · | ·
Cn1c(=O)c2c(ncn2CC(=O)Nc2cccc(S(=O)(=O)Nc3ccccc3F)c2)n(C)c1=O | · | 7.9µM* | -15% | -26% | 4% | ·
COc1ccc2nc(-c3ccc(N)cc3)[nH]c2c1 | 31 | 6.3µM* | -57%[10 µM] | -4% | 2% | ?
CC(=O)C1=C(c2ccccc2)NC(=S)NC1c1cc(Cl)c(OC(C)C)c(Cl)c1 (stereo not given) | 3 | 0.71µM* | 11%[10 µM] | ? | -2% | -19%
COc1ccc(/C=C/C(=O)OCC(=O)Nc2ccc(S(N)(=O)=O)cc2)cc1OC | · | ? | · | 16% | 11% | ·
CCCc1cc(C(N)=O)c(NC(=O)c2cc(C)on2)s1 | ? | ? | -10% | -17% | 32% | -15%
O=C(O)c1cccc(N2C(=O)C3CC=CCC3C2=O)c1 (stereo not given) | -100* | -1% | 2%[10 µM] | 20% | -2% | -13%
O=C1c2ccccc2C(=O)C12OC2c1ccc(Cl)cc1 (stereo not given) | 40 | 0.79µM* | 0%[10 µM] | 32µM* | 5% | -20%
Cc1cc(C)c2sc(C)[n+](CCCS(=O)(=O)[O-])c2c1 | · | 1% | 21%[10 µM] | 31%[9.22 µM] | 122% | ·
CCOc1cc(/C=N/n2cnnc2)ccc1OS(=O)(=O)c1ccccc1 | · | 13µM* | -27%[1.9 µM] | 21%[9.22 µM] | -10% | ·
COc1cc(CNc2cccc(C(=O)O)c2)cc(Br)c1OCC(=O)NC(C)(C)C | 5 | 3% | -5%[10 µM] | -14% | -62% | ?
C#Cc1cccc(Nc2ncnc3cc(OC)c(OC)cc23)c1 | · | ? | -36% | · | -1% | ·
O=c1cnc2cnc(N3CCNCC3)nc2n1CCc1ccccc1 | · | ? | ? | · | 10% | ?
O=C(O)c1ccc(OCc2ccccc2)c(Cl)c1 | · | -3%[13.5 µM] | -10%[10 µM] | · | 9%[14.2 µM] | -7%
O=c1cnc2cnc(Nc3ccccc3)nc2n1C1CC1 | · | -1% | 20µM* | · | 4% | ·
COc1ccc(CCN2C(=O)CC(Cc3ccc(C)cc3)C2=O)cc1OC (stereo not given) | · | -8% | 7%[10 µM] | -7%[9.22 µM] | 12% | ·
